Data from ChEMBL document CHEMBL1961873, “Compounds: GSK PKIS; Assays: Nanosyn kinase panel” (2012).

What was measured:
[1] = target: Dual specificity protein kinase CLK3 (Homo sapiens) (UniProt P49761); settings: at 1 µM;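 note: each value is the mean inhibition of CLK3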
[2] = target: Dual specificity tyrosine-phosphorylation-regulated kinase 1A (Homo sapiens) (UniProt Q13627); settings: at 0.1 µM
[3] = target: Dual specificity tyrosine-phosphorylation-regulated kinase 1A (Homo sapiens) (UniProt Q13627); settings: at 1 µM
[4] = target: Dual specificity tyrosine-phosphorylation-regulated kinase 1B (Homo sapiens) (UniProt Q9Y463); settings: at 0.1 µM
[5] = target: Dual specificity tyrosine-phosphorylation-regulated kinase 1B (Homo sapiens) (UniProt Q9Y463); settings: at 1 µM
[6] = target: T1, Dual specificity tyrosine-phosphorylation-regulated kinase 2 (Homo sapiens) (UniProt Q92630); settings: at 0.1 µM
T1 sequence (whole entry): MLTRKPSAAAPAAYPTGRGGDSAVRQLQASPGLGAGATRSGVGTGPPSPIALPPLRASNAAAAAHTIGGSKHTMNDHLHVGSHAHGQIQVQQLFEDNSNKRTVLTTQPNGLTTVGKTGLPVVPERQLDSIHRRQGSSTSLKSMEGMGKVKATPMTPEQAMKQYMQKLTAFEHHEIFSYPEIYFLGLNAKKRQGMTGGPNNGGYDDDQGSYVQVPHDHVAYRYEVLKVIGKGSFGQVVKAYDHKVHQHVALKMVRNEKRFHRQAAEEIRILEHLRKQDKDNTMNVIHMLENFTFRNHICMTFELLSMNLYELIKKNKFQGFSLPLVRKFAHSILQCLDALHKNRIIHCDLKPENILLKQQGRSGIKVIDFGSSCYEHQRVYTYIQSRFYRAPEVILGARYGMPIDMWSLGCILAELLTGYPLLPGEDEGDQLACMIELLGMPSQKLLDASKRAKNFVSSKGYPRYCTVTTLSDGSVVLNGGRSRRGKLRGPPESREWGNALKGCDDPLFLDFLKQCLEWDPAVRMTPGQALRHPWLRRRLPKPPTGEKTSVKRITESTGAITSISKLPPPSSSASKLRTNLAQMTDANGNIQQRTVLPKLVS

[7] = target: T1, Dual specificity tyrosine-phosphorylation-regulated kinase 2 (Homo sapiens); settings: at 1 µM
[8] = target: Glycogen synthase kinase-3 alpha (Homo sapiens) (UniProt P49840); settings: at 0.1 µM
[9] = target: Glycogen synthase kinase-3 alpha (Homo sapiens) (UniProt P49840); settings: at 1 µM
[10] = target: Glycogen synthase kinase-3 beta (Homo sapiens) (UniProt P49841); settings: at 0.1 µM
[11] = target: Glycogen synthase kinase-3 beta (Homo sapiens) (UniProt P49841); settings: at 1 µM
[12] = target: Homeodomain-interacting protein kinase 1 (Homo sapiens) (UniProt Q86Z02); settings: at 0.1 µM
[13] = target: Homeodomain-interacting protein kinase 1 (Homo sapiens) (UniProt Q86Z02); settings: at 1 µM
[14] = target: T2, Homeodomain-interacting protein kinase 4 (Homo sapiens) (UniProt Q8NE63); settings: at 0.1 µM
T2 sequence (whole entry): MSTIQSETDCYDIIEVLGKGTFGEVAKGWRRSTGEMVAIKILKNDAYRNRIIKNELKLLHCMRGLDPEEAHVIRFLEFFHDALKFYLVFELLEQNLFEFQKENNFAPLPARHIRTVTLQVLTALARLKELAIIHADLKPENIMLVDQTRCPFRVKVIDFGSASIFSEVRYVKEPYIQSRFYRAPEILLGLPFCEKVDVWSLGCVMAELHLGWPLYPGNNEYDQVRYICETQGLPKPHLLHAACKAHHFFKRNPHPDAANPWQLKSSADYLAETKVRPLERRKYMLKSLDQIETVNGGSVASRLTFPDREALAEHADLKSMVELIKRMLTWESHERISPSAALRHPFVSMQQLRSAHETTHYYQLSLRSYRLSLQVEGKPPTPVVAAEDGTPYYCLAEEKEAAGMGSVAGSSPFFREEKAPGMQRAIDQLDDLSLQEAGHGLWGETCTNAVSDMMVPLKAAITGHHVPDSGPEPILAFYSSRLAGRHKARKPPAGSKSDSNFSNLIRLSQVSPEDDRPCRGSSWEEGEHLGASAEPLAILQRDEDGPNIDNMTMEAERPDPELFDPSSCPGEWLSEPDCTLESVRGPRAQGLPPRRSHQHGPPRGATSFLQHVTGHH

[15] = target: T2, Homeodomain-interacting protein kinase 4 (Homo sapiens); settings: at 1 µM
[16] = target: Mitogen-activated protein kinase 9 (Homo sapiens) (UniProt P45984); settings: at 0.1 µM
[17] = target: Mitogen-activated protein kinase 9 (Homo sapiens) (UniProt P45984); settings: at 1 µM
[18] = target: Mitogen-activated protein kinase 1 (Homo sapiens) (UniProt P28482); settings: at 0.1 µM
[19] = target: Mitogen-activated protein kinase 1 (Homo sapiens) (UniProt P28482); settings: at 1 µM
[20] = target: Mitogen-activated protein kinase 3 (Homo sapiens) (UniProt P27361); settings: at 0.1 µM;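 note: each value is a mean inhibition figure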
Mitogen-activated protein kinase 3 (Homo sapiens), sequence (P27361 whole entry): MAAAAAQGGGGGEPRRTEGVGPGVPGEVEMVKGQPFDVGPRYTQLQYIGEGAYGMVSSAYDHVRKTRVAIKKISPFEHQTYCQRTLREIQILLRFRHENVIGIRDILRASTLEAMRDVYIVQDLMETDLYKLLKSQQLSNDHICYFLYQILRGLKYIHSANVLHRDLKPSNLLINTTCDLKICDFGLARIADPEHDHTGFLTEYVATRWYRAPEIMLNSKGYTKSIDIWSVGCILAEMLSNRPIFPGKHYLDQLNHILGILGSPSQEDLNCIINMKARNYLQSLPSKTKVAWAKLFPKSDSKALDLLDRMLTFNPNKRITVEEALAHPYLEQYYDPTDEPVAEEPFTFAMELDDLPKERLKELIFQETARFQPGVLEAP

Mitogen-activated protein kinase 1 (Homo sapiens), sequence (P28482 whole entry): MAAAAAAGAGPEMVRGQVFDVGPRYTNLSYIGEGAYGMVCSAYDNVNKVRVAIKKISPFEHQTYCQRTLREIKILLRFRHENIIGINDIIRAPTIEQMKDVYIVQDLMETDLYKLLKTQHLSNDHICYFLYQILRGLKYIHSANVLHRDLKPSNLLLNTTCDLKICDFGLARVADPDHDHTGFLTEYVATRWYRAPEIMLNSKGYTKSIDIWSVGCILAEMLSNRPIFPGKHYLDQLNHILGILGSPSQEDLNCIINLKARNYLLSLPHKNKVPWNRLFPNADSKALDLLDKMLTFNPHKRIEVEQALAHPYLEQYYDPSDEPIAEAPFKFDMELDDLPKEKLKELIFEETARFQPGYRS
Dual specificity tyrosine-phosphorylation-regulated kinase 1B (Homo sapiens), sequence (Q9Y463 whole entry, looked up): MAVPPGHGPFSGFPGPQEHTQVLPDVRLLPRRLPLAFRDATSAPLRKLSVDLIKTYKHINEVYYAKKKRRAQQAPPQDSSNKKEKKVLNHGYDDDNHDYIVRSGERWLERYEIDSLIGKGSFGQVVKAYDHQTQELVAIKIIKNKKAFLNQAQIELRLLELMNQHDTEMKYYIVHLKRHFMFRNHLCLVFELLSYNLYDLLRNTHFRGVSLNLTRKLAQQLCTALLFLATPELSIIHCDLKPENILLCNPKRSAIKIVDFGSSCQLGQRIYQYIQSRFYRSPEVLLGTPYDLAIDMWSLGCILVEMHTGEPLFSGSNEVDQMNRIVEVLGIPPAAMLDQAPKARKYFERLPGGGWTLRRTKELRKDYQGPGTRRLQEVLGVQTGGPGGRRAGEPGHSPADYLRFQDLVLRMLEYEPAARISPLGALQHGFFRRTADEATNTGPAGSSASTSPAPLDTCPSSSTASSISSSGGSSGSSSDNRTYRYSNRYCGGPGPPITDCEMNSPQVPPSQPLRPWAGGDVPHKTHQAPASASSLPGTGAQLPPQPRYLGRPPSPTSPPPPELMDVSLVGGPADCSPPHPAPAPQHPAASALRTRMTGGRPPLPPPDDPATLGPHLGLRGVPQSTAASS
Glycogen synthase kinase-3 alpha (Homo sapiens), sequence (P49840 2-483 limits assumed): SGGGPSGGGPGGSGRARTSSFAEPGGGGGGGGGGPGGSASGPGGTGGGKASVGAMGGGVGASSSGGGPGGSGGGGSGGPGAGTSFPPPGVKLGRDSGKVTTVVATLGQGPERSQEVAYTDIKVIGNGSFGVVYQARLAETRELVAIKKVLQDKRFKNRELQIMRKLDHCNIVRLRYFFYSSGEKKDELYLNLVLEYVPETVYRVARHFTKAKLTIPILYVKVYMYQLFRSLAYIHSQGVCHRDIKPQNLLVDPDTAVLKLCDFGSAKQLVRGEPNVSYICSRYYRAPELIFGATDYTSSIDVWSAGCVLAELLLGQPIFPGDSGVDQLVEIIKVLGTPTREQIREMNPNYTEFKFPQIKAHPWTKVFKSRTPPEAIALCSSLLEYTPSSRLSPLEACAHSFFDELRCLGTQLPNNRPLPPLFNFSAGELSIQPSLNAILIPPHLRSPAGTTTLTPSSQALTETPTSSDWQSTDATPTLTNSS
Mitogen-activated protein kinase 9 (Homo sapiens), sequence (P45984 whole entry, looked up): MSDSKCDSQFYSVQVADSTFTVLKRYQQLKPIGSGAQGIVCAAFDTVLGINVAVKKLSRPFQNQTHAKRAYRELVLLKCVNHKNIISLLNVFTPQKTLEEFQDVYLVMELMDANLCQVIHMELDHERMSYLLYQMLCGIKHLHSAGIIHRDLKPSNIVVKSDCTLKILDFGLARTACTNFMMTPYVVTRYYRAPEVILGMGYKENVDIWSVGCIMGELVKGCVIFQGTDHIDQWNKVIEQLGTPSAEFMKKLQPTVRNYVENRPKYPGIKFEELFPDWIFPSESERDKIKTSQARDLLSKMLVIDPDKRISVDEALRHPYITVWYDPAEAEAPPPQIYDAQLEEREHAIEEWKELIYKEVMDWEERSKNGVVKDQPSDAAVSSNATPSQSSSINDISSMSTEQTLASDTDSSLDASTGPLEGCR
Glycogen synthase kinase-3 beta (Homo sapiens), sequence (P49841 whole entry, looked up): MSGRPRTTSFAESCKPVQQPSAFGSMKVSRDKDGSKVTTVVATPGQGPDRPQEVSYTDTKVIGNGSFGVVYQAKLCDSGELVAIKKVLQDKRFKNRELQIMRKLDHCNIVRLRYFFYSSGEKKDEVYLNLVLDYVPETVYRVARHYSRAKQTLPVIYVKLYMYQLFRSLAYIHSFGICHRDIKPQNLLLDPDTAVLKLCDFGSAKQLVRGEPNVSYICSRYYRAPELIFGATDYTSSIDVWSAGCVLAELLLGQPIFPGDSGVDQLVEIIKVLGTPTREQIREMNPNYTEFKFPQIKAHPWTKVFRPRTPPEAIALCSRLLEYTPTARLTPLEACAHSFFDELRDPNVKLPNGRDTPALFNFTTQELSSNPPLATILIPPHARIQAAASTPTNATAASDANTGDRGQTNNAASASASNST
Homeodomain-interacting protein kinase 1 (Homo sapiens), sequence (Q86Z02 whole entry, looked up): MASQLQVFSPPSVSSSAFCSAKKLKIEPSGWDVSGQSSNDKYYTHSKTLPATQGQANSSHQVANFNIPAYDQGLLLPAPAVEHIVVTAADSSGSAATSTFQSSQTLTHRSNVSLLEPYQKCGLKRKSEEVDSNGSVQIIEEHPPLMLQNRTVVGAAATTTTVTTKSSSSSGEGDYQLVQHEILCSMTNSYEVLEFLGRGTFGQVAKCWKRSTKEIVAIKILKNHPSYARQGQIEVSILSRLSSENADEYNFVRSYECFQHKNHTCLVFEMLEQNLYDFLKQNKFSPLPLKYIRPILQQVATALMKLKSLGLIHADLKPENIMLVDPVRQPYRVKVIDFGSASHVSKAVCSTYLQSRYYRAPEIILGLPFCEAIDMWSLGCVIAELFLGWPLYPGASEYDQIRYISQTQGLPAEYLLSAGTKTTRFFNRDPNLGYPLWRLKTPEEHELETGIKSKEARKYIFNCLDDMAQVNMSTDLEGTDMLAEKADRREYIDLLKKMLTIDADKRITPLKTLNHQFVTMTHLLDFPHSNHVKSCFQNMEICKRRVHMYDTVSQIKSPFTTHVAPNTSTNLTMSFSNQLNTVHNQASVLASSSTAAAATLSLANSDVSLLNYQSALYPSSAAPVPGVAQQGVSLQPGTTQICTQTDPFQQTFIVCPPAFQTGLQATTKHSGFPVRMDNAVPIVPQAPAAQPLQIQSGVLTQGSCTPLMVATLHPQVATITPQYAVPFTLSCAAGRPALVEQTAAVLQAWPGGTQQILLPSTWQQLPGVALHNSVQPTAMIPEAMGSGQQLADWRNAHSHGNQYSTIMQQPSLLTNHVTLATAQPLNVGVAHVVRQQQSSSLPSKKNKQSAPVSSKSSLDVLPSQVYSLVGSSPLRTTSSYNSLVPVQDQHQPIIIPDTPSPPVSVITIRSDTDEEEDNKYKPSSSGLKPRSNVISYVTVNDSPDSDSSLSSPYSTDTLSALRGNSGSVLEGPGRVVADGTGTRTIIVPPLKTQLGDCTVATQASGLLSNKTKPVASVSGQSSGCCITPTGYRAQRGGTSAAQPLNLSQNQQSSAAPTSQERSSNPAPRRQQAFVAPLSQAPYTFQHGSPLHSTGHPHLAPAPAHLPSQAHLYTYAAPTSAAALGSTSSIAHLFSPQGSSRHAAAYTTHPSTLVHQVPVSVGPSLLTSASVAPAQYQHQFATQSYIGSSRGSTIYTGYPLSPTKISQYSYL
Dual specificity protein kinase CLK3 (Homo sapiens), sequence (P49761 whole entry, looked up): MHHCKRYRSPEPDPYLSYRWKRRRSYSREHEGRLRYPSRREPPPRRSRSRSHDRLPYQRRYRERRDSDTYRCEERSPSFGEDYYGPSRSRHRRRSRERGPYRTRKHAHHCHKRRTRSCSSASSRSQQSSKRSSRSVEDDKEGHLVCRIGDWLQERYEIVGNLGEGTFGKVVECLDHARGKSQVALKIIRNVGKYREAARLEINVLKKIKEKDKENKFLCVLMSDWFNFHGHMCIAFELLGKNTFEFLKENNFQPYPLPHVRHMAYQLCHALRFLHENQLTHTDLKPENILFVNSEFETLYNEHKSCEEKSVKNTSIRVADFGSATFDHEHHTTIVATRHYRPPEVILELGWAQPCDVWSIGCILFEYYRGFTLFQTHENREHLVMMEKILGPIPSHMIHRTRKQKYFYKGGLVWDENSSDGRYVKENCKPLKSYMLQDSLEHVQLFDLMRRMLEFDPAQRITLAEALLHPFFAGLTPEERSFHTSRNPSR

SMILES | inhibition [1] [%] | inhibition [2] [%] | inhibition [3] [%] | inhibition [4] [%] | inhibition [5] [%] | inhibition [6] [%] | inhibition [7] [%] | inhibition [8] [%] | inhibition [9] [%] | inhibition [10] [%] | inhibition [11] [%] | inhibition [12] [%] | inhibition [13] [%] | inhibition [14] [%] | inhibition [15] [%] | inhibition [16] [%] | inhibition [17] [%] | inhibition [18] [%] | inhibition [19] [%] | inhibition [20] [%]
c1cnn2ncc(-c3ccnc(Nc4ccc5c(c4)OCCO5)n3)c2c1 | 52 | 79.6 | 87.6 | 80.6 | 88.9 | 10.7 | 50.8 | 75.6 | 92.5 | 74.4 | 91 | 86.2 | 93 | 42.3 | 79.8 | 12.8 | 54.4 | 6.5 | 24 | 6.55
COc1cc2ncn(-c3cc(OCc4ccccc4C(F)(F)F)c(C(N)=O)s3)c2cc1OC | -2.17 | -1.02 | 2.2 | -4.5 | -2.84 | 1.73 | 3.25 | 0.16 | 4.9 | -0.65 | 7.21 | -1.28 | 4.22 | 10.1 | 40.6 | 1.63 | 2.16 | 4.18 | 6.38 | 5.3
N#Cc1c(NC(=O)c2cccc3ccccc23)sc2c1CCCC2 | 1.09 | 1.07 | 4.31 | 0.47 | 1.43 | 1.86 | 2.69 | 5.51 | 6.65 | 3.72 | 6.89 | -2.43 | 1.91 | -1.01 | 2.45 | 6.07 | 25.4 | 2.02 | 3.91 | -0.53
CC(C)=Cc1cccc2c1/C(=N/Nc1ccc(S(N)(=O)=O)cc1)C(=O)N2 | 1.83 | -1.42 | 2.34 | 0.57 | 5.61 | 0.58 | 2.29 | 13.8 | 53.5 | 7.42 | 44 | 2.49 | 10.8 | 1.38 | 6.2 | -0.73 | 6.66 | -0.23 | 0.78 | 0.6
CN(C)c1cc2c(Nc3ccc4nc(Cc5ccccc5)[nH]c4c3)ncnc2cn1 | 3 | 4.46 | 6.18 | 1.66 | 2.67 | 3.79 | 5.25 | 2.41 | 4.97 | 1.6 | 2.68 | 0.23 | 2.19 | 2.51 | 4.06 | 10.2 | 1.8 | 4.86 | 6.26 | 3.48
Nc1nc(-c2ccccn2)c(-c2ccc3ncccc3n2)s1 | 4.76 | 7.05 | 18.3 | 3.14 | 8.56 | 2.04 | 4.58 | 3.86 | 12.8 | 3.76 | 8.29 | 4.06 | 10.3 | 3.92 | 10.1 | 2.16 | 2.28 | 1.86 | 2.54 | 1.83
